# Compounds with a hit are over-represented: about 17% of the library has one in this group of screens.
# DT40 TDP1 no CPT: qHTS for Inhibitors of human tyrosyl-DNA phosphodiesterase 1 (TDP1): qHTS in cells in absence of CPT; Potency, µM (doses to about 46.2 µM), hits mostly inhibitors; DT40 Tdp1-/- hTDP1 cells, no CPT, ATP luminescence, 48 h; AID 686978, 2013; hit rate 15% among 420,000; note: nearly all actives have a fitted effect of over 55% in size
#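 Readout: luminescence from CellTiter-Glo after 30 min in the dark at RT. Cells: DT40 Tdp1-/- with stable hTDP1, 400/well. Exposure: compounds alone, ≥48 hr, 37 °C.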
# TDP1 block: TDP1 (human) enzyme inhibition; Q9NUW8; recombinant TDP1, AlphaScreen DNA substrate cleavage; Potency, µM (doses to about 130 µM), hits mostly inhibitors; hit rate 0.28% among 350,000; note: nearly all actives have a fitted effect of over 40% in size
# Target sequence (Q9NUW8 whole entry, looked up): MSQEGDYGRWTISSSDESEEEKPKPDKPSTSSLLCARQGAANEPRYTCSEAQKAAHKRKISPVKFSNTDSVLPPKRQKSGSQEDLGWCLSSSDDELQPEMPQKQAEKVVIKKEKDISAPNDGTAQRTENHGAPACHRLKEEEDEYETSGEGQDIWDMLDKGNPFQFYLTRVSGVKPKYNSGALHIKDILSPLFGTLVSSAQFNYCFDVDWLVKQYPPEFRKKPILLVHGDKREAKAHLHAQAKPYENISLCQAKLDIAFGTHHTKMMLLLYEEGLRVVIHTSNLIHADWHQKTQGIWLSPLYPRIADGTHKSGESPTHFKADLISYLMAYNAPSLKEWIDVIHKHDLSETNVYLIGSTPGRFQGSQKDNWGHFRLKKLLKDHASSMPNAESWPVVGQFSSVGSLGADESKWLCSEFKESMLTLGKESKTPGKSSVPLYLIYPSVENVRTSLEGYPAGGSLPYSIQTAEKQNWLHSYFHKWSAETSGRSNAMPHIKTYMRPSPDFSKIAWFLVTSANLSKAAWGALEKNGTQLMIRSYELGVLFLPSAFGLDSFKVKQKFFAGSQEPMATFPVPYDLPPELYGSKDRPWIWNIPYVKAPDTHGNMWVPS
#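 Recombinant E. coli-expressed Tdp1 (1 nM) preincubated with compound 15 min at RT, then 5'-biotin/3'-phosphotyrosine-FITC DNA substrate (15 nM) added for 5 min. AlphaScreen beads (10 ug/ml) added, 10 min RT; tyrosine-FITC cleavage read as signal loss.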
# DT40 TDP1 CPT: growth inhibition of DT40 Tdp1-/-;hTDP1 cells with camptothecin (screen for TDP1 inhibitors); chicken DT40 Tdp1-/-;hTDP1 cells + 20 nM CPT, ATP luminescence, 48 h; Potency, µM (doses to about 46.2 µM), hits mostly inhibitors; hit rate 12% among 420,000; AID 686979; note: nearly all actives have a fitted effect of over 55% in size
#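 Chicken DT40 Tdp1-/- cells complemented with human TDP1, 400 cells/well, exposed to compounds plus 20 nM camptothecin for at least 48 h at 37 C; viability read as ATP content by CellTiter-Glo luminescence.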
# ClpP mod: qHTS Assay for Activators of ClpP. ATP-dependent Clp protease proteolytic subunit (Bacillus subtilis (strain 168)), P80244. Potency, µM (top dose mostly 57.5 µM). purified B. subtilis ClpP, FRET peptide cleavage, 20 min. AID 651965, 2013. hit rate 1.9% among 340,000; active = well fitted falling curve with a large enough effect; inconclusive = small, poorly fitted or top-dose-only effect; inactive = no such curve, though single readings can be large or run the other way; note: the source files actives as falling curves though it sought activators and does not explain the sign; nearly all actives have a fitted effect of over 65% in size
#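 FRET quenching reversal measured ClpP activation: 10 microg/mL B. subtilis ClpP at pH 8 with the FRET-FV decapeptide, read at 430 nm after 320 nm excitation. The 20-min minus 0-min signal was scaled between DMSO/no-enzyme wells and ADEP (5.8 microM final).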
# Numbers stand for hits; . = inactive; ? = inconclusive; / = not tested or not shown; ! = not active in a repeat; [ ] = remark or other dose. Unless noted, calls come from the whole dose curve; as a rule, active = well fitted curve in the direction sought with a large enough effect; inconclusive = small, poorly fitted or top-dose-only effect, or another doubt; inactive = no such curve, though single readings can be large; an effect the other way counts as inactive or inconclusive.
SMILES,DT40 TDP1 no CPT,TDP1 block,DT40 TDP1 CPT,ClpP mod
CCOc1ccc(CNC(=O)c2ccc3nc(Cc4ccc(OC)cc4)oc3c2)cc1OC,13µM,.,18.4µM,.
CN1c2ccccc2C(O)=C(C(=S)Nc2ccccc2)S1(=O)=O,25.9µM,.,18.4µM,.
CCOc1ccccc1C(=O)Nc1ccc(-n2nncc2-c2ccccc2)cc1,23µM,.,?,.
COc1cc(C(=O)OCC(=O)NC2CCCCCC2)ccc1OCC(C)C,3.26µM,.,?,.
CC(=O)c1ccc(-c2cc(F)cc3c2OC(CNC(=O)Cc2cn4ccsc4n2)C3)s1 (configuration not stated),.,/,.[9.04 µM],/
Nc1c(CO)nnn1-c1ccccc1,.,.,.,.
CC(C)CC(=O)/C(=C\c1ccc(Cl)cc1Cl)n1cncn1,1.8µM,.,2.9µM,.
Cc1ccc(S(=O)(=O)NCc2ccc(C(=O)N3CCN(Cc4ccccc4)CC3)cc2)cc1,?,.,?,.
CCc1nc2c(OCc3ccc(C(F)(F)F)cc3)cccn2c1N(C)C(C)=O,?,/,?,.
Cn1c(CSCCOc2ccccc2)n[nH]c1=S,16.4µM,.,.,/
O=[N+]([O-])c1c(NCCO)cc(N2CCCCCC2)c2nonc12,.,/,.,.
O=C(NCc1ccc(F)cc1)C1CCCN(C(=O)NCc2ccccc2)C1 (configuration not stated),.,.,.,.
CS(=O)(=O)c1ccc(C(=O)OCC(=O)NC(=O)NC2CCCCC2)cc1[N+](=O)[O-],4.5µM,.,2.8µM,.
Cc1ccc(S(=O)(=O)C2CCN(c3nc(-c4cccs4)nc4ccccc34)CC2)cc1,?,.,11µM,.
CC(=O)OC1COC(n2c(O)c(N=NC(N)=S)c3ccccc32)C(OC(C)=O)C1OC(C)=O (configuration not stated),.,.,.,.
CNC(=O)[C@H](C)/C=C(\c1cccnc1)C(NC(=O)OCc1ccccc1)c1ccc(C(=O)OC)cc1 (some centres not stated),/,.,/,/
COc1ccc(-c2nc3ccccc3o2)cc1NC(=O)C(C)(C)Oc1ccc(Br)cc1,/,.,/,.
CCc1ccc(/C(C)=N/Nc2cc(Cl)nc(C)n2)cc1,?,.,23µM,.
O=C(N/N=C/c1c[nH]c2ccc(Br)cc12)c1ccn(Cc2ccc(Cl)cc2)n1,21µM,.,?,.
CSCCC(NC(=O)c1ccc(Cl)c([N+](=O)[O-])c1)C(=O)N1CCN(C/C=C/c2ccccc2)CC1 (configuration not stated),?,.[0.505 µM],18µM,.
Cn1c(C(=O)NCCc2ccccc2)cc2sc(Cl)cc21,.,.,.,.
CCCCNC(=S)NNC(=O)c1cc(C2CC2)nc2ccccc12,3.7µM,.,?,.
CN1C(=S)N(c2cccnc2)C(=O)/C1=C\c1ccc(C(C)(C)C)cc1,14.6µM,.,16.4µM,.
CCCN(C(=O)c1cc(S(=O)(=O)N(C)c2ccc(OCC)cc2)ccc1C)C1CCS(=O)(=O)C1 (configuration not stated),26µM,.,?,.
Fc1ccc(Nc2ncnc3sc4c(c23)CCC4)cc1F,.,.,.,.
SMILES,DT40 TDP1 no CPT,TDP1 block,DT40 TDP1 CPT,ClpP mod
COc1ccc(N/N=C/c2c(C(=O)O)ccc3ccccc23)cc1,3.3µM,.,2.6µM,.
N#Cc1ccc(C(=O)NNC(=O)c2cccc(S(=O)(=O)N3CCOCC3)c2)cc1,.,.,.,.
O=C(CNC(=O)c1ccc2c(c1)OCO2)N/N=C/c1cccc([N+](=O)[O-])c1,.,.,.,.
C/C(=N\Nc1ccc([N+](=O)[O-])cc1)c1ccc(N2CCOCC2)cc1,.,.,.,/
CCOC(=O)C1=CCC(c2ccccc2C(F)(F)F)N(S(=O)(=O)c2ccc(C)cc2)C1 (configuration not stated),23.1µM,/,23.1µM,.
O=C(c1cc2ccccc2oc1=O)N(Cc1cccs1)CC1CCCO1 (configuration not stated),?,.,?,/
CCOc1ccc(-n2c(=O)c3c(C)c(C)sc3n(CC(=O)C(C)(C)C)c2=O)cc1,23µM,.,?,.
CCN(CC)C(=O)c1cc(Cl)ccc1NC(=O)c1ccco1,.,/,.,.
CCn1nc(C)c(NC(=O)CCCSc2nc(-c3ccco3)cc(C(F)(F)F)n2)c1C,14.6µM,.,18.4µM,.
COc1ccc(C(O)P(=O)(OC(C)C)OC(C)C)c(OC)c1 (configuration not stated),.,.,.,.
Cc1cc(C)n(CC(=O)N/N=C/c2cc([N+](=O)[O-])ccc2O)n1,15µM,.,21µM,.
Cc1ccc(-c2nc(C#N)c(N3CCC(C)CC3)o2)cc1,?,/,?,.
CC(=NNC(=S)N1CCN(C2CCCCCC2)CC1)c1ccccn1,0.037µM,/,0.065µM,.
COc1ccc(-c2cc(C(=O)Nc3c(F)cc(F)cc3Br)no2)cc1,?,/,.,.
O=C(CSc1ccccc1C(=O)N1CCN(c2ccccc2)CC1)N1CCCC1,.,.,?,.
O=C(Cc1cccs1)N=Nc1c(O)[nH]c2ccccc12,.,/,.,.
O=C(c1cc(C2CC2)on1)N1CCCC(N2CCN(c3ccc(F)cc3)CC2)C1 (configuration not stated),.,.,.,.
Cc1ccc(NC(=O)c2c(C)nc3sc(C(=O)NC4CCCC4)c(N)c3c2-c2ccco2)c(C)c1,5.17µM,.,2.91µM,.
COCCOC(=O)C1=C(C)NC(C)=C(C(=O)OC(C)C)C1c1cccc([N+](=O)[O-])c1 (configuration not stated),15µM!,.,?,.
Cc1cc(CN(C)Cc2cn(C)nc2-c2ccc(Oc3ccccc3)cc2)on1,16.4µM,.,?,.
C#CCOc1nc2c(c(=O)n(C)c(=O)n2C)n1Cc1ccccc1,12µM,.,12µM,.
Cc1cc(C)c(C(N)=O)c(Nc2ccc3c(c2)OCCO3)n1,7.3µM,.,?,.
COc1ccccc1C(=O)OCc1cc(=O)n2ccsc2n1,.,.,.,.
COc1ccc(C)cc1NC(=O)COCc1cc(-c2ccc(F)cc2)on1,?,.,?,.
